High-throughput results: PubChem BioAssay, National Center for Advancing Translational Sciences (NCATS)
This is a sample that favours compounds with a hit; in the whole collection about 19% have one here.
HepG2 viability: counter-screen for TGF-b inhibitors: cytotoxicity in HepG2 cells | HepG2 CAGA-GFP viability, ATP luminescence, 18 h | Potency, µM (highest dose often 46.1 µM), for inactives: at the top dose activity change, negative = cytotoxicity, hits mostly cytotoxic | 0.76% of 410,000 active | AID 588856; note: potency is the fitted concentration of half-maximal effect
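HepG2 CAGA-GFP cells (1000/well, DMEM with 1% FBS) received compound, then TGF-beta at 500 pg/mL final, and were incubated 18 hours at 37 degrees C. Viability was read by CellTiter-Glo luminescence. Media-only wells were set as complete cell-killing and DMSO as no toxicity.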
TGFb inhibitor: inhibitors of TGF-b signaling; HepG2 CAGA-GFP TGF-b/SMAD3 reporter, GFP fluorescence, 18 h; TGF-beta stimulated, 500 pg/mL final; Potency, µM (top dose mostly 46.1 µM), inactives show at the top dose activity, negative = inhibition, usual class: inhibitors; 1.2% of 410,000 active; note: potency is the fitted concentration of half-maximal effect; % is set by controls: 0 for no effect and ±100 for the full control effect; nearly all actives have a fitted effect of over 65% in size
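Cell-based qHTS in HEPG2 carrying a CAGA-GFP Smad reporter; compounds added before 500 pg/mL final TGF-beta, 18 h incubation at 37 degrees C, GFP fluorescence quantified per cell by imaging cytometry.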
TDP1 inh: inhibitors of human tyrosyl-DNA phosphodiesterase TDP1. Potency, µM (top dose mostly 130 µM), inactives show at the highest dose activity change, negative = inhibition, usual class: inhibitors. recombinant TDP1, AlphaScreen DNA substrate cleavage. AID 485290. Q9NUW8. 0.28% of 350,000 active; note: potency is the fitted concentration of half-maximal effect; % is set by controls: 0 for no effect and ±100 for the full control effect; nearly all actives have a fitted effect of over 40% in size
Target sequence (Q9NUW8 whole entry, looked up): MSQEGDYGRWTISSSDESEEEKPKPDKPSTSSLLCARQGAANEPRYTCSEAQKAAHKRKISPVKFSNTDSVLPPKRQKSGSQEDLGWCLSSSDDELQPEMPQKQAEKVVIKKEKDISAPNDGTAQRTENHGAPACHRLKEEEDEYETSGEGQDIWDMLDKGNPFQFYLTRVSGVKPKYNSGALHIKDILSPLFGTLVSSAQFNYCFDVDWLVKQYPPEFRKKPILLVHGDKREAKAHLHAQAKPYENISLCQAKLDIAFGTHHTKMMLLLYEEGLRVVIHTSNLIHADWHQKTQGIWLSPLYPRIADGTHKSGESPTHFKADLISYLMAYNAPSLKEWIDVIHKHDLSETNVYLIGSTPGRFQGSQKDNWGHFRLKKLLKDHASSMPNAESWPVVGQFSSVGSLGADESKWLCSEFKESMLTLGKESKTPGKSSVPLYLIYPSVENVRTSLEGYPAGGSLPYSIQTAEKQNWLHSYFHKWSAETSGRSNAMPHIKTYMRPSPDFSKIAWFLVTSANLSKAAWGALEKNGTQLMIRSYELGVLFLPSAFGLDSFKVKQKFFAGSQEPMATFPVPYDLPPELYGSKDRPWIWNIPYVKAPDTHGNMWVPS
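Enzyme-compound mixtures sat 15 min at room temperature, followed by a 5 min reaction with 15 nM final substrate and 10 min with AlphaScreen beads. Recombinant human Tdp1 was used at 1 nM final.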
DT40 TDP1 CPT: growth inhibition of DT40 Tdp1-/-;hTDP1 cells with camptothecin (screen for TDP1 inhibitors). chicken DT40 Tdp1-/-;hTDP1 cells + 20 nM CPT, ATP luminescence, 48 h. Potency, µM (highest dose often 46.2 µM), for inactives: at the highest dose activity change, negative = growth inhibition, hits mostly inhibitors. 12% of 420,000 active; note: potency is the fitted concentration of half-maximal effect; % is set by controls: 0 for no effect and ±100 for the full control effect; nearly all actives have a fitted effect of over 55% in size
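Chicken DT40 Tdp1-/- cells complemented with human TDP1, 400 cells/well, exposed to compounds plus 20 nM camptothecin for at least 48 h at 37 C; viability read as ATP content by CellTiter-Glo luminescence.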
TDP1 cell noCPT: qHTS for Inhibitors of human tyrosyl-DNA phosphodiesterase 1 (TDP1): qHTS in cells in absence of CPT; Potency, µM (top dose mostly 46.2 µM), for inactives: top-dose activity change, negative = growth inhibition, usual class: inhibitors; DT40 Tdp1-/- hTDP1 cells, no CPT, ATP luminescence, 48 h; 15% of 420,000 active; note: potency is the fitted concentration of half-maximal effect; % is set by controls: 0 for no effect and ±100 for the full control effect; nearly all actives have a fitted effect of over 55% in size
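Camptothecin absent (DMSO only). Human TDP1-complemented DT40 knockout cells, 400 cells/well, 37 °C for minimum 48 hr; ATP measured via CellTiter-Glo, 30 min dark incubation, luminescence.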
IL1B secr inh: blocks inflammasome-driven IL-1 beta release; activity change, % at 57.5 µM; AID 743279; THP-1 LPS/ATP IL-1B secretion, AlphaLISA, 16 h; stronger effect = lower value; 4.7% of 360,000 active; in the data active = activity change below about -50%; inconclusive = mostly about -30% to -49%; note: % is set by controls: 0 for no effect and ±100 for the full control effect
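THP-1 cells pretreated 1 hr with compounds (up to 57.5 uM final), then stimulated with LPS (250 ng/mL final) plus ATP (1.25 mM final); secreted IL-1B measured by AlphaLISA after 16 hr, decreased signal indicating inhibition.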
Active calls of the source: *; u = inconclusive; x = no result shown; ! = not confirmed by another sample; [ ] = another dose, or the depositor's remark. Unless noted, calls come from the whole dose curve; as a rule, active = well fitted curve in the direction sought with a large enough effect; inconclusive = small, poorly fitted or top-dose-only effect, or another doubt; inactive = no such curve, though single readings can be large; an effect the other way counts as inactive or inconclusive.

SMILES	HepG2 viability	TGFb inhibitor	TDP1 inh	DT40 TDP1 CPT	TDP1 cell noCPT	IL1B secr inh
Cc1cc(C(=O)N/N=C/C=C/c2ccccc2[N+](=O)[O-])c(C)o1	9%	14%	-3%	-5%	-29%	-24
Clc1ccc(CN2C3=NCCN3c3ccccc32)cc1	-1%	33%	3%	13µM*	u	u
CC(=O)C(=Cc1ccc(Cl)cc1)C(=O)c1ccccc1	-64%	u	x	18µM*	18µM*	-108*
CC1(C)S[C@@H]2[C@H](NC(=O)[C@H](N)c3ccccc3)C(=O)N2[C@H]1C(=O)O	5%	7%	22µM*!	5%	7%	26
Cc1ccc2c(c1)nc(SCC(O)c1ccc(Br)cc1)n2C (centres undefined)	-25%	0%	0%	u	u	x
